Assay [1] concerns the target Bile acid receptor (Homo sapiens) (UniProt Q96RI1). In words: ATG_IR1_CIS: Attagene CIS-FACTORIAL HepG2 Assay for human Nuclear Receptor Subfamily 1 Group H Member 4 (NR1H4), IR1 submotif (AID 2282946). To be noted: IR1 reporter transcription, actives raise or lower the signal. Put shortly:
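HepG2 cells transiently transfected with multiplexed cis-element reporter units read endogenous transcription factor activity. After 24 h compound exposure, reporter mRNA was quantified by RT-PCR, fluorescent labelling, HpaI digestion and capillary electrophoresis; bidirectional fitting versus DMSO baseline.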

Assay [2] in a line: ATG_GRE_CIS: Attagene CIS-FACTORIAL HepG2 Assay for human Glucocorticoid Response Elements (GRE) (AID 2282947). To be noted: HepG2 GRE cis-reporter, Attagene multiplex mRNA; actives raise or lower the signal. Put shortly: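 Reporter transcripts read by RT-PCR with capillary electrophoresis fluorescence after a 24 h chemical exposure of HepG2 cells transiently transfected with multiple cis-element reporter units. Gain or loss fitted against DMSO.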

The nature of assay [3]: ATG_ISRE_CIS: Attagene CIS-FACTORIAL HepG2 Assay for human Interferon Regulatory Factor 1 (IRF1) binding to an Interferon-Stimulated Response Element (ISRE) (AID 2282948). To be noted: HepG2 ISRE cis-reporter (Attagene), mRNA transcription readout; actives raise or lower the signal. Put shortly: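 Multiplexed mRNA reporter readout in human liver HepG2 cells: cis-element-driven reporters transfected, compound added for 24 h, transcripts amplified, fluorescently labelled and sized by capillary electrophoresis; curve fitting bidirectional against DMSO.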

Assay [4] can be described thus: ATG_M_32_CIS: Attagene CIS-FACTORIAL HepG2 Assay for M32 Transcription Factor (Internal Marker) (AID 2282949).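 Also: background control marker of the multiplexed CIS panel rather than a real target.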 To be noted: HepG2 Attagene cis-factorial M32 reporter, mRNA; actives raise or lower the signal. Put shortly:
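HepG2 human liver cells transiently transfected with cis-promoter-driven multiple reporter transcription units, dosed 24 h. Reporter mRNA quantified by RT-PCR, FAM-labelled primer extension, HpaI digest and capillary electrophoresis; bidirectional fit versus DMSO baseline.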

Assay [5] in a line: ATG_M_06_CIS: Attagene CIS-FACTORIAL HepG2 Assay for M06 Transcription Factor (Internal Marker) (AID 2282950). To be noted: HepG2 Attagene CIS-FACTORIAL M06 internal marker reporter; actives raise or lower the signal. Put shortly:
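One of many multiplexed endpoints: HepG2 reporter mRNA after 24 h dosing, detected by RT-PCR and capillary electrophoresis fluorescence; gain or loss of signal analysed against DMSO.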

Assay [6] has as its target Heat shock factor protein 1 (Homo sapiens) (UniProt Q00613). The assay can be described thus: ATG_HSE_CIS: Attagene CIS-FACTORIAL HepG2 Assay for human Heat Shock Transcription Factor 1 (HSE) (AID 2282953). The following applies: HepG2 HSE cis-reporter, Attagene RNA transcription; actives raise or lower the signal. Put shortly:
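Using HepG2 with transfected cis-driven reporter constructs, compound effects on endogenous factor activity are scored as reporter mRNA change at 24 h. Detection: RT-PCR, HpaI digestion, capillary electrophoresis; bidirectional fitting to DMSO.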

A short description of assay [7]: ATG_MRE_CIS: Attagene CIS-FACTORIAL HepG2 Assay for human Metal Responsive Element (MRE) (AID 2282954). To be noted: HepG2 MRE cis-reporter transcription, Attagene multiplex; actives raise or lower the signal. Put shortly:
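Endogenous MRE-dependent transcription read as reporter mRNA in transiently transfected human HepG2 cells at 24 h. RNA reverse-transcribed, PCR-amplified, labelled and resolved by capillary electrophoresis; gain or loss relative to DMSO.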

The nature of assay [8]: ATG_PBREM_CIS: Attagene CIS-FACTORIAL HepG2 Assay for human Phenobarbital-responsive Enhancer Module (PBREM) (AID 2282955). To be noted: HepG2 PBREM cis-reporter, Attagene multiplexed transcription; actives raise or lower the signal. Put shortly:
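Multiplexed cis-reporter readout in human hepatoma HepG2 cells; PBREM-regulated transcript quantified after 24 h exposure by fluorescent RT-PCR fragment analysis. Signal changes up or down fitted relative to DMSO.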

Assay [9] can be described thus: ATG_PXRE_CIS: Attagene CIS-FACTORIAL HepG2 Assay for human Pregnane X Receptor Element (PXRE) (AID 2282957). To be noted: HepG2 Attagene CIS-FACTORIAL PXRE reporter, mRNA; actives raise or lower the signal. Put shortly:
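Reporter transcripts under endogenous PXR-responsive cis-regulation quantified from total RNA of transfected HepG2 cells 24 h post-dosing, via RT-PCR with fluorescent primer extension and capillary electrophoresis. Gain or loss of signal fitted against DMSO baseline.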

Assay [10] can be described thus: ATG_RORE_CIS: Attagene CIS-FACTORIAL HepG2 Assay for human RAR-related Orphan Receptor Element (RORE) (AID 2282959). The following applies: HepG2 Attagene cis-factorial RORE reporter, mRNA; actives raise or lower the signal. A digest of the protocol: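 Transfect HepG2 with MRTUs; treat 24 h; extract RNA; RT with oligo(dT); PCR with reporter-specific primers; 6-FAM primer extension; HpaI digest 2 h at 37 C; capillary electrophoresis. Fit vs DMSO, bidirectional.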

The target of assay [11] is Transcription factor Sp1 (Homo sapiens) (UniProt P08047). In words: ATG_Sp1_CIS: Attagene CIS-FACTORIAL HepG2 Assay for human Specificity Protein 1 (Sp1) (AID 2282961). To be noted: HepG2 Sp1 cis-reporter transcription, actives raise or lower the signal. Put shortly: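 Chemicals are dosed onto HepG2 cells transfected with multiple cis-promoter reporter constructs, and after 24 h reporter RNA is reverse-transcribed, PCR-amplified and resolved by capillary electrophoresis for fluorescence quantitation; activity is scored up or down against DMSO.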
Sequence of Transcription factor Sp1 (Homo sapiens) (P08047 whole entry, looked up): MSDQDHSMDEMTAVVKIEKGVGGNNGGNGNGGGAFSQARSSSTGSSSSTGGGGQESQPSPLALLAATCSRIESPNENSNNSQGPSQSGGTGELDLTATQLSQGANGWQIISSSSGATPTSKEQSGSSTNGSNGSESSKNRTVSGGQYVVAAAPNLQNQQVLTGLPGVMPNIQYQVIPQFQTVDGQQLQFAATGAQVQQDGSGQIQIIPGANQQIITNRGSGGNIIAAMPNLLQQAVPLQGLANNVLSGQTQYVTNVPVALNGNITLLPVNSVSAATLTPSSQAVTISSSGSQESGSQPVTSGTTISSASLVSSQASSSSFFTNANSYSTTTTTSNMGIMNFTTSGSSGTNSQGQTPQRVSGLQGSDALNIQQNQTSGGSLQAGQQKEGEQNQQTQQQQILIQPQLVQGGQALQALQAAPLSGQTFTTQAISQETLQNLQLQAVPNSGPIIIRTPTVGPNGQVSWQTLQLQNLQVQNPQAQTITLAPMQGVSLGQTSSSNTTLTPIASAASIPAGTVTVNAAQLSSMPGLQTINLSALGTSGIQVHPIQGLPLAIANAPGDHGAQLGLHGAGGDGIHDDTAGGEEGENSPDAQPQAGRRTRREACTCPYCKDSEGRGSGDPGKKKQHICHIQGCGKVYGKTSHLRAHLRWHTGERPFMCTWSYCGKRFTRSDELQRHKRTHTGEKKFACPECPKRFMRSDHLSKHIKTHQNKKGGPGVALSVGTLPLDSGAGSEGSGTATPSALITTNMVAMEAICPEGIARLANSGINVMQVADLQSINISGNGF

The nature of assay [12]: ATG_SREBP_CIS: Attagene CIS-FACTORIAL HepG2 Assay for human Sterol Regulatory Element Binding (SREBP) (AID 2282962). To be noted: HepG2 Attagene cis-factorial SREBP reporter, mRNA; actives raise or lower the signal. Put shortly:
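Endogenous factor activity is measured in HepG2 through multiplexed reporter units under cis-element control. Following a 24 h incubation, reporter transcripts are reverse-transcribed, PCR-amplified and sized by capillary electrophoresis; activity is fitted in both directions relative to DMSO.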

Assay [13] concerns the target Signal transducer and activator of transcription 3 (Homo sapiens) (UniProt P40763). In words: ATG_STAT3_CIS: Attagene CIS-FACTORIAL HepG2 Assay for human Signal Transducer and Activator of Transcription 3 (STAT3) (AID 2282963). To be noted: HepG2, Attagene cis-factorial STAT3 reporter transcription; actives raise or lower the signal. A digest of the protocol: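 Readout is reporter transcript quantified by RT-PCR and capillary electrophoresis, with 6-FAM primer extension and HpaI digestion. Total RNA is taken 24 h after dosing transiently transfected HepG2 carrying cis-regulated reporter units. Bidirectional fit against DMSO.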

Assay [14] in a line: ATG_TA_CIS: Attagene CIS-FACTORIAL HepG2 Assay for human TA Basal Promoter (AID 2282964). The following applies: HepG2 Attagene CIS-factorial TA basal promoter reporter; actives raise or lower the signal. A digest of the protocol: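 Transient MRTU transfection of HepG2 preceded 24 h compound exposure. Reporter mRNA levels were then read by RT-PCR with capillary electrophoresis, and this background-control endpoint was fitted bidirectionally to DMSO.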

Assay [15] in a line: ATG_TCF_b_cat_CIS: Attagene CIS-FACTORIAL HepG2 Assay for human T-Cell-Factor with beta-catenin (TCF/b-cat) (AID 2282965). To be noted: HepG2 TCF/beta-catenin cis-reporter transcription, actives raise or lower the signal. Put shortly:
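Endogenous transcription factor activity is captured through cis-promoter reporter constructs transiently introduced into human HepG2 liver cells. Induced reporter mRNA is measured after 24 h and fitted bidirectionally relative to DMSO.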

Assay [16] deals with Hepatocyte nuclear factor 6 (Homo sapiens) (UniProt Q9UBC0). In words: ATG_HNF6_CIS: Attagene CIS-FACTORIAL HepG2 Assay for human Hepatocyte Nuclear Factor 6 (HNF6) (AID 2282952). The following applies: HepG2 Attagene cis-factorial HNF6 reporter transcription; actives raise or lower the signal. A digest of the protocol:
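Endogenous factor activity read in transiently transfected HepG2 via promoter-regulated reporter transcripts. RNA harvested 24 h post-dosing, reverse-transcribed, PCR-amplified, FAM-labelled, HpaI-digested and resolved by capillary electrophoresis; fitted in both directions against DMSO.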

For assay [17], the target named is Paired box protein Pax-6 (Homo sapiens) (UniProt P26367). In words: ATG_Pax6_CIS: Attagene CIS-FACTORIAL HepG2 Assay for human Paired Box 6 (PAX6) (AID 2282956). The following applies: HepG2 CIS-FACTORIAL PAX6 reporter transcription, RNA readout; actives raise or lower the signal. Put shortly: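 Fluorescent RT-PCR products separated by capillary electrophoresis report PAX6-linked promoter mRNA in HepG2 cells 24 h post-dose. Curves fitted bidirectionally, DMSO as negative control.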
Sequence of Paired box protein Pax-6 (Homo sapiens) (P26367 whole entry, looked up): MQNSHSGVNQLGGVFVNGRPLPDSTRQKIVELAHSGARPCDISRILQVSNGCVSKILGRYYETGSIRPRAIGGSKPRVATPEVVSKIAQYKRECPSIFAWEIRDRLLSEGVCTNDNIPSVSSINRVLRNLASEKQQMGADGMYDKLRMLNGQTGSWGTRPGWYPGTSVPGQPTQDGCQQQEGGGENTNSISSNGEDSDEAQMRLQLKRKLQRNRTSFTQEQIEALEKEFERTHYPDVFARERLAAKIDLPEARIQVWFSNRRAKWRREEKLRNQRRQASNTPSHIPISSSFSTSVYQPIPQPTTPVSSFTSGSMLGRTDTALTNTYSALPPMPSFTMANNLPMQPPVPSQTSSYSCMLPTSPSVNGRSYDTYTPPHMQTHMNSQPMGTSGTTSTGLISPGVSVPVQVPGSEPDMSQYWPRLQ

The nature of assay [18]: ATG_PPRE_CIS: Attagene CIS-FACTORIAL HepG2 Assay for human Peroxisome Proliferator-activated Response Element (PPRE) (AID 2282958). To be noted: HepG2 PPRE cis-element reporter, Attagene transcription factor profiling; actives raise or lower the signal. A digest of the protocol: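 DMSO served as negative control and baseline for bidirectional curve fitting. Signal came from PPRE-regulated reporter mRNA in HepG2 cells, measured 24 h post-dosing by RT-PCR, 6-FAM primer extension and capillary electrophoresis.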

Assay [19] is described as follows: ATG_Sox_CIS: Attagene CIS-FACTORIAL HepG2 Assay for human SRY-box transcription factor (SOX) (AID 2282960). To be noted: HepG2 Attagene cis-factorial SOX reporter, mRNA; actives raise or lower the signal. Put shortly: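 Fluorescence-labelled cDNA fragments from reporter transcripts, sized by CE, give the signal. Cells: HepG2, transiently transfected with cis-regulated reporter units. Exposure 24 h; DMSO negative control; bidirectional curve fitting.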

The source made the active and inactive calls. The calls were made as follows: active = hit-call score of the fitted dose curve at least 0.9, where 1 is the maximum; inactive = score below 0.9.

For orientation: AC50 means the concentration at which the activity in the assay is half-maximal.

Sequence of Hepatocyte nuclear factor 6 (Homo sapiens) (Q9UBC0 whole entry, looked up): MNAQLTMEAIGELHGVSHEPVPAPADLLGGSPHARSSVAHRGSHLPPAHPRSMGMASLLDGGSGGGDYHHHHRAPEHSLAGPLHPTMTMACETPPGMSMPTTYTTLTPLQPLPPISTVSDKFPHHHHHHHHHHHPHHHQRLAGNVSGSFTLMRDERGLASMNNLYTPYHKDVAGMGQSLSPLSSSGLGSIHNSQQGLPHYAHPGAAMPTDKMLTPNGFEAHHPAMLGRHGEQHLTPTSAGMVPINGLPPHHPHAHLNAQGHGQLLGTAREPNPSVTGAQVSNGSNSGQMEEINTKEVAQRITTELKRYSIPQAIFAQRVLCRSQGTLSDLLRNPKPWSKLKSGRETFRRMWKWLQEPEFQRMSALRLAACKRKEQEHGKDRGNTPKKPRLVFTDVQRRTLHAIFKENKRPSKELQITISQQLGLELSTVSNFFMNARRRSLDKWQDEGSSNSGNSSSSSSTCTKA
Sequence of Bile acid receptor (Homo sapiens) (Q96RI1 whole entry, looked up): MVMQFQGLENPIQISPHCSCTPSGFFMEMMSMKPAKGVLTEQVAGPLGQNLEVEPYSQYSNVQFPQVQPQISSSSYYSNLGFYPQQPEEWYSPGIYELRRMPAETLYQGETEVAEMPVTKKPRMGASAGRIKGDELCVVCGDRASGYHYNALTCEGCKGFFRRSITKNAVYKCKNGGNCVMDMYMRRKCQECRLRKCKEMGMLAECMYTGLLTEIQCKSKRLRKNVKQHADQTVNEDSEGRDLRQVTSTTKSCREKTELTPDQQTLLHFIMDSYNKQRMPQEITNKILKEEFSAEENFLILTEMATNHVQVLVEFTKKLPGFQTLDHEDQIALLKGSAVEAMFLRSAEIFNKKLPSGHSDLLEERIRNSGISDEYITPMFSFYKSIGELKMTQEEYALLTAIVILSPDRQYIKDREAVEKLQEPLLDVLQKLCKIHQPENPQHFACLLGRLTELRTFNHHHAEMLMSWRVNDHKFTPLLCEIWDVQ
Sequence of Signal transducer and activator of transcription 3 (Homo sapiens) (P40763 whole entry, looked up): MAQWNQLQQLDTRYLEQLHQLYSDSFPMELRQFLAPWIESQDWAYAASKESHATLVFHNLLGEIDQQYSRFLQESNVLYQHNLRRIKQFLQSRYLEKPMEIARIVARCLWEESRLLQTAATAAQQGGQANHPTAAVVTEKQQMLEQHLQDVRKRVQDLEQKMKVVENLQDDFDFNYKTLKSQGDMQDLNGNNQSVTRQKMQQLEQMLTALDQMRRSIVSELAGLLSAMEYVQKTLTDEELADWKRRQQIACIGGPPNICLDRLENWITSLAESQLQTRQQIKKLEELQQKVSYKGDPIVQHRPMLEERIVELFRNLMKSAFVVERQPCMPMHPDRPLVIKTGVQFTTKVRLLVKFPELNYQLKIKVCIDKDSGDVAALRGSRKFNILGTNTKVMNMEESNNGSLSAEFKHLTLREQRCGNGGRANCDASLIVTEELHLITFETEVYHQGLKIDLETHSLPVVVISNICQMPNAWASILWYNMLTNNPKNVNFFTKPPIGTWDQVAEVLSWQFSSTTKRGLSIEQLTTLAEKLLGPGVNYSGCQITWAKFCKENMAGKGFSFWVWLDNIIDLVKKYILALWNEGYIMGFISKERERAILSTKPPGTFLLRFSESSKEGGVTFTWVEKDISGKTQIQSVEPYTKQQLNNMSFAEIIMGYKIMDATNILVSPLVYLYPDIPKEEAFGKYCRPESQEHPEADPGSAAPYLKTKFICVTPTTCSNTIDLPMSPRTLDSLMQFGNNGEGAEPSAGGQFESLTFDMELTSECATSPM
Sequence of Heat shock factor protein 1 (Homo sapiens) (Q00613 whole entry, looked up): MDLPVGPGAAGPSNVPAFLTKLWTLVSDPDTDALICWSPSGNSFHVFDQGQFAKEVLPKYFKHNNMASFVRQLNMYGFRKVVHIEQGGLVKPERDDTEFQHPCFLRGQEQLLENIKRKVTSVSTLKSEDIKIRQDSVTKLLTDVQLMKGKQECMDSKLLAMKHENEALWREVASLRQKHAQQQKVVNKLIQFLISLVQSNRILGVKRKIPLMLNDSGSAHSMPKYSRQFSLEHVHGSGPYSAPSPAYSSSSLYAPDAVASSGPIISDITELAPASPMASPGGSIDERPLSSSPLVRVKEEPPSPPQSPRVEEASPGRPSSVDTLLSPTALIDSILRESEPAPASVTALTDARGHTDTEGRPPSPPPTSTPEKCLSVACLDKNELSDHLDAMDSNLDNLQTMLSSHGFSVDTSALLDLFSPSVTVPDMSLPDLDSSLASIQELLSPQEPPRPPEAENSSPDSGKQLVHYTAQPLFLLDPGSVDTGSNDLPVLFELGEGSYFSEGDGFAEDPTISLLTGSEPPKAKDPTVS

Turning to `CCC1(c2ccccc2)C(=O)NCNC1=O`, the outcome in assay [1], in assay [2], in [3], in assay [4], in assay [5] and in [6] was inactive. Also, the molecule was classed as inactive in assay [7], in assay [8], in [9], in assay [10], in assay [11] and in assay [12]. The call in assay [13], in assay [14] and in assay [15] was inactive.

Regarding `COCCc1ccc(OCC(O)CNC(C)C)cc1` (configuration not stated), the call in [1], in assay [2], in [3], in [4], in [5] and in assay [16] was inactive. The outcome in [7], in assay [8], in [17], in assay [18], in assay [19] and in [11] was inactive. The call in [12], in assay [13], in assay [14] and in assay [15] was inactive. Further, the AC50 in assay [9] is 55 µM (active).

Consider `O=C(O)COCC(=O)O`, for which the result in assay [1], in assay [2], in assay [3], in assay [4], in assay [5] and in assay [16] was inactive. Moreover, the molecule was called inactive in [7], in [8], in assay [17], in assay [9], in assay [10] and in assay [19]. Moreover, the molecule was classed as inactive in assay [11], in [12], in assay [13], in [14] and in assay [15].

For the molecule `NCc1ccco1`, the molecule was called inactive in [1], in [2], in [3], in assay [4], in [5] and in [16]. Also, the result in [6], in [7], in assay [8], in assay [17], in [9] and in assay [18] was inactive. Moreover, the call in assay [10], in assay [19], in assay [11], in [12], in [13] and in [15] was inactive.

For the origin of these results see PubChem BioAssay (EPA / NIEHS).
